# Substitutions are numbered along the chain they refer to.
# Molecular target: T1, GST-Ap-NF-kB RHD (Exaiptasia pallida (Aiptasia), UniProt A0A913YAJ5 2-422)
# T1 sequence: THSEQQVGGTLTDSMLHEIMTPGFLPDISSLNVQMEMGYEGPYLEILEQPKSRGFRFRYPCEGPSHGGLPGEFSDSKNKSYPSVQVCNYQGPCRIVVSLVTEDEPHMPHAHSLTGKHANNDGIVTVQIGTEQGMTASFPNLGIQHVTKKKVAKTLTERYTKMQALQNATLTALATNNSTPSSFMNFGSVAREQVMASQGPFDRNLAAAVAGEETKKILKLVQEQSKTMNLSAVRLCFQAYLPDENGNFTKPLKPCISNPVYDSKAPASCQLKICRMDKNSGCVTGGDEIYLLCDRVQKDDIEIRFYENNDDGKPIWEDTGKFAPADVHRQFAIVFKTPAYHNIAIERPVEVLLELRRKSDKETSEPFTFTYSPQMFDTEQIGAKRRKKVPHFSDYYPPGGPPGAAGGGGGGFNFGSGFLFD
# Test: protein-binding microarray (PBM); PBM: ~300 nM protein, 6 mM HEPES pH 7.8, 80 mM KCl, 0.5 mM EDTA, 0.5 mM EGTA, 6% glycerol, 35 ng/ul poly-dIdC, 1% milk, 1 h, room temperature; Ap Aiptasia and Nv Nematostella (sea anemones) / Co Capsaspora / Aq Amphimedon (sponge) / Dm Drosophila / Hu human; RHD is the Rel homology domain; high values mean tight binding
# Conditions: dsDNA, one strand shown
row,Sequence,binding signal
1,CCGATTAACATCAGGAAATGGGATGATGTTAATCGGGTCTTGATTCGCTTGACGCTGCTG,1.33 z-score
2,CCGATTAACATCAAGATTAGGGATGATGTTAATCGGGTCTTGATTCGCTTGACGCTGCTG,1.31 z-score
3,CCGATTAACATCACCCCGCATGCTGATGTTAATCGGGTCTTGATTCGCTTGACGCTGCTG,1.75 z-score
4,CCGATTAACATCATGTTTGCGGGTGATGTTAATCGGGTCTTGATTCGCTTGACGCTGCTG,1.22 z-score
5,CCGATTAACATCAGGAAGGGCGGTGATGTTAATCGGGTCTTGATTCGCTTGACGCTGCTG,1.05 z-score
6,CCGATTAACATCATCCCTTGTCATGATGTTAATCGGGTCTTGATTCGCTTGACGCTGCTG,1.2 z-score

# Molecular target: T2, GST-Nv-NF-kB (Cys allele) (Nematostella vectensis, UniProt E5G601 2-411)
# T2 sequence: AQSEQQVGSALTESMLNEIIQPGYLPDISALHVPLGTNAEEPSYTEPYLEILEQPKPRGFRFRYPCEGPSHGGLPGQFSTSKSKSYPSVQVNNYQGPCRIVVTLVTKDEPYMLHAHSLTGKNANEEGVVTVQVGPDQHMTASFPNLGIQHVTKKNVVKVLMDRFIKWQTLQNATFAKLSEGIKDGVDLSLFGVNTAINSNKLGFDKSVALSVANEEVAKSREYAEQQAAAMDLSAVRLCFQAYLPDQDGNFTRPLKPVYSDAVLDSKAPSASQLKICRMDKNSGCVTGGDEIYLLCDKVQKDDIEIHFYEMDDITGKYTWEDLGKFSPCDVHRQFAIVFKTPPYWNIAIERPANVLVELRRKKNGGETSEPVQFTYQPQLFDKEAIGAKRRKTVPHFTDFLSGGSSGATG
# Test: as above
# Conditions: dsDNA, one strand shown
row,Sequence,binding signal
1,CCGATTAACATCACGGAAAAAACTGATGTTAATCGGGTCTTGATTCGCTTGACGCTGCTG,1.12 z-score
2,CCGATTAACATCACCAGGTTAGGTGATGTTAATCGGGTCTTGATTCGCTTGACGCTGCTG,1.1 z-score
3,CCGATTAACATCAGGAAATTGCCTGATGTTAATCGGGTCTTGATTCGCTTGACGCTGCTG,1.05 z-score
4,CCGATTAACATCATATTGGGAAATGATGTTAATCGGGTCTTGATTCGCTTGACGCTGCTG,2.26 z-score
5,CCGATTAACATCACCTTGAACGGTGATGTTAATCGGGTCTTGATTCGCTTGACGCTGCTG,1.56 z-score
6,CCGATTAACATCAATTCCCAACCTGATGTTAATCGGGTCTTGATTCGCTTGACGCTGCTG,2.15 z-score
7,CCGATTAACATCACTCTTCTCGGTGATGTTAATCGGGTCTTGATTCGCTTGACGCTGCTG,1.05 z-score
8,CCGATTAACATCACCGAGTTAGTTGATGTTAATCGGGTCTTGATTCGCTTGACGCTGCTG,1.15 z-score

# Molecular target: T3, GST-Nv-NF-kB (Ser allele) (Nematostella vectensis, UniProt A7UNT2 2-411)
# T3 sequence: T2 sequence with Q21R, C66S, S207N, E215Q, V217A, E225K, A268E, D399E
# Test: as above
# Conditions: dsDNA, one strand shown
row,Sequence,binding signal
1,CCGATTAACATCACCGAAATTCCTGATGTTAATCGGGTCTTGATTCGCTTGACGCTGCTG,1.53 z-score
2,CCGATTAACATCACCTAACTTGATGATGTTAATCGGGTCTTGATTCGCTTGACGCTGCTG,1.07 z-score
3,CCGATTAACATCACCTGGTCGGGTGATGTTAATCGGGTCTTGATTCGCTTGACGCTGCTG,1.03 z-score
4,CCGATTAACATCACGGAAAAAACTGATGTTAATCGGGTCTTGATTCGCTTGACGCTGCTG,1.13 z-score
5,CCGATTAACATCACCAGGTTAGGTGATGTTAATCGGGTCTTGATTCGCTTGACGCTGCTG,1.85 z-score
6,CCGATTAACATCATATTGGGAAATGATGTTAATCGGGTCTTGATTCGCTTGACGCTGCTG,1.92 z-score
7,CCGATTAACATCACCTTGAACGGTGATGTTAATCGGGTCTTGATTCGCTTGACGCTGCTG,1.73 z-score
8,CCGATTAACATCAATTCCCAACCTGATGTTAATCGGGTCTTGATTCGCTTGACGCTGCTG,1.9 z-score
9,CCGATTAACATCACTCTTCTCGGTGATGTTAATCGGGTCTTGATTCGCTTGACGCTGCTG,1.37 z-score
10,CCGATTAACATCACGTGTGTAGGTGATGTTAATCGGGTCTTGATTCGCTTGACGCTGCTG,1.58 z-score

# Reference: publication PMC5700166
